Results reported in ChEMBL document CHEMBL3433997, “St. Jude Leishmania screening dataset” (2016).

Assays:
Type in all cases: functional
[1] = molecular target: Solute carrier family 2, facilitated glucose transporter member 1 (Homo sapiens) (UniProt P11166); test: ST_JUDE_LEISH: Cytotoxicity at 2uM final concentration against transgenic Leishmania Mexicana promastigotes LmGLUT1 that are glucose transport deficient and complemented with the human glucose transporter GLUT1. Activity is measured by DNA content using SYBR green in vitro
[2] = molecular target: Hexose transporter 1 (Plasmodium falciparum) (UniProt O97467); test: ST_JUDE_LEISH: Cytotoxicity at 2uM final concentration against transgenic Leishmania Mexicana promastigotes LmPfHT that are glucose transport deficient and complemented with the Plasmodium falciparum hexose transporter. Activity is measured by DNA content using SYBR green in vitro
[3] = molecular target: Glucose transporter (Leishmania mexicana) (UniProt O61059); test: ST_JUDE_LEISH: Cytotoxicity at 2uM final concentration against transgenic Leishmania Mexicana promastigotes LmGT2 that are glucose transport deficient and complemented with the L. Mexicana glucose transporter 2. Activity is measured by DNA content using SYBR green in vitro

Solute carrier family 2, facilitated glucose transporter member 1 (Homo sapiens), sequence (P11166 whole entry): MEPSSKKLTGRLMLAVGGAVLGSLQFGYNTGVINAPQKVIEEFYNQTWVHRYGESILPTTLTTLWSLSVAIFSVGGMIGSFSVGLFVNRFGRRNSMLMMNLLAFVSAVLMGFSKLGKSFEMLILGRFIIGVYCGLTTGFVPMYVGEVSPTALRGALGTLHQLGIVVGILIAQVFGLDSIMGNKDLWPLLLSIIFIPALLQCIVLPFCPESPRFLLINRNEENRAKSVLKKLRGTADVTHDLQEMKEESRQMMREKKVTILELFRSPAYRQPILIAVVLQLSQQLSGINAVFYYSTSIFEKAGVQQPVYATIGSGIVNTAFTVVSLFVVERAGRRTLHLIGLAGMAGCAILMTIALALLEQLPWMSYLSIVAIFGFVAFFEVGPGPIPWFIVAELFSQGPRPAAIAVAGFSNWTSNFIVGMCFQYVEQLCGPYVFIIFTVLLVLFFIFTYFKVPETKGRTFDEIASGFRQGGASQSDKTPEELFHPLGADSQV

Compound	inhibition [1] [%]	inhibition [2] [%]	inhibition [3] [%]
CCN(CC)S(=O)(=O)c1cc(-c2ccc(=O)n(CC(=O)c3ccc(C)cc3)n2)ccc1C	4.68	6.23	2.45
CC(=O)Nc1nc(N)c2c(ccc3c2ccn3CC(C)C)n1	-2.54	-0.46	-0.95
Cc1cc(N[C@@H](Cc2ccccc2)C(=O)NCCc2ccccc2)nc(NCC2CCCCC2)n1	2.97	3.86	1.29
CC(NC(=O)NC1CCC(CCN2CCCc3ccccc32)CC1)c1cccc2ccccc12 (centres undefined)	0.93	1.8	-1.84
O=C(Nc1ccccc1Cc1ccccc1)c1ccccc1[N+](=O)[O-]	-1.08	-2.27	-2.02
Cn1cncc1C(=O)Nc1cccc(-c2csc(-c3nc4ccccc4[nH]3)c2)c1	2.44	3.44	2.3
O=C(NCC1CCN(Cc2ccc(F)cc2)C1)c1cc(-c2cccc(C(F)(F)F)c2)cs1 (centres undefined)	-0.31	-1.16	-6.61
COc1cc2c(cc1OC)CN(CCc1ccc(NC(=O)c3cc4cc(OC(F)(F)F)ccc4[nH]3)cc1)CC2	3.34	3.67	1.17
CCCC(=O)Nc1ccc(OCCN(Cc2ccccc2OC(F)(F)F)c2ccc(C(F)(F)F)c(C#N)c2)cc1	3.46	1.7	2.31
CCS(=O)(=O)Nc1ccc2[nH]cc(C3CCN(CCC4CCN(C(=O)/C=C/c5ccc(Cl)c(Cl)c5)CC4)CC3)c2c1	2.73	4.42	1.91
CCOC(=O)CNCC(=O)c1ccc(OCc2ccccc2)cc1	1.94	0.64	2.44
OC(Cn1ccnc1)(c1ccc(Cl)cc1Cl)C1CCCCC1 (centres undefined)	7.78	1.5	-0.69
Cc1nnsc1C(=O)Nc1ccc(-c2cccc(-c3nc4cccc(C)c4[nH]3)c2)cc1	3.57	2.94	5.18
COc1cccc(-c2cc(C(=O)NC3CCC(N4CCC(c5ccccc5C)CC4)CC3)[nH]n2)c1 (centres undefined)	6.55	14.6	5.13
CC(C)CCN1CCCN(Cc2cccc(NC(=O)c3cc4ccccc4s3)c2)CC1	-0.92	0.43	2.29
COc1cc2ncnc(Nc3ccc(OC(F)(F)c4ccccc4)cc3)c2cc1OC	9.55	10.8	7.93
Cc1cccc(CCCNC(=O)CN(c2cccc(C(F)(F)F)c2)S(=O)(=O)c2ccc(C(F)(F)F)cc2)c1	5.38	4.48	4.63

Compound	inhibition [1] [%]	inhibition [2] [%]	inhibition [3] [%]
COc1ccc2[nH]c(C)cc(=NN=Cc3cc(OC)c(OC)cc3OC)c2c1	5.42	5.13	6.18
COc1ccc(CNCc2cccc(-c3cccc(-c4nc5ccccc5[nH]4)c3)c2)cc1	7.86	4.28	3.04
COc1cc(Cc2cnc(N)nc2N)cc(OCCCCCC(=O)O)c1OC	6.91	5.78	5.12
O=C(Nc1cccc(Cl)c1Cl)N1CCc2cc3nccc(N4CCN5CCC[C@H]5C4)c3cc21	-0.2	1.06	3.39
Clc1ccc(-c2ccc(C=NNc3nc(=Nc4ccccc4)[nH]c(=Nc4ccccc4)[nH]3)o2)cc1Cl	-3.26	-1.12	7.88
CC1CCN(CC[C@H]2CCCN2S(=O)(=O)c2cccc(NC(=O)Nc3ccc(C(F)(F)F)cc3)c2)CC1	0.63	1.64	-0.02
CNCc1ccc(-c2cccc(CNCc3ccc(-c4ccccc4)cc3)c2)c(C(=O)OC)c1	1.39	2.72	2.91
Nc1nccc2ccc(-c3ccc(OCc4ccccc4)cc3)cc12	0.87	2.36	1.39
O=C(c1ccc2ccccc2n1)N1CCCc2cc(Br)ccc21	8.95	1.96	0.16
Cc1ccc(NC(=O)NC2CCN(c3ccnc4cc(Cl)ccc34)CC2)cc1	9.02	7.47	8.65
O=C(Nc1ccc2ccccc2c1)N1CCC(NCc2cccc([N+](=O)[O-])c2)CC1	2.09	1.61	0.78
O=C(Nc1ccc([N+](=O)[O-])cc1Cl)c1cc(Br)cc(Cc2ccccc2)c1O	3.27	3.32	2.81
Nc1ccc(-c2ccc3ccnc(N)c3c2)cc1	0.24	-0.79	1.39
Cc1ccc(CNC(=O)c2cc3c(=O)n4ccccc4nc3n(CCCN3CCOCC3)c2=N)cc1	8.03	6.83	7.61
CCCCCCNC(=O)C1Cc2c([nH]c3ccc(Br)cc23)C2(CCN(CCc3ccccc3)CC2)N1 (centres undefined)	13.8	10.8	9.91
Cc1cc(NCCC(=O)Nc2ccccc2)nc(NCCc2ccccc2)n1	3.62	1.77	0.45
